In the library only some 3.5% were active in any assay of this set; here they are far more common.
mHTT-CaM PPI inh: disrupts binding of mutant huntingtin to calmodulin; hit rate 3.6% among 190,000; inhibition, % at 15 µM; AlphaScreen His-mHTT/GST-CaM binding, luminescence
Pf apPOL inh: Pf-apPOL DNA polymerase inhibition; Recombinant Pf-apPOL, molecular beacon fluorescence, 1.5 h; inhibition, % at 10 µM; hit rate 0.25% among 210,000; AID 1794808
Of the large screens only hits and unclear results are named; the others gave an inactive call; ! = repeats disagree. No stated cut-off is given here; in the data, active means inhibition above about 50%; inactive means the rest.

Fc1cccc(NCc2ccc3c(c2)OCO3)c1	none
Cc1nc(C)c(-c2csc(NCc3ccco3)n2)s1	none
OC1(C#CC#CC2(O)CCCCC2)CCCCC1	mHTT-CaM PPI inh 82
CC(=O)c1cccc(NC(=O)c2ccc3nccnc3c2)c1	none
COc1cc2c(cc1OC)C(=NC(Cc1ccccc1)C(=O)O)NC(C)(C)C2 (stereo unspecified)	none
Cc1ccnc(Nc2nc(-c3sc(N)nc3C)cs2)c1	mHTT-CaM PPI inh 66
CC(=O)c1ccc(NC(=O)CN2CCN(Cc3nc(C(C)(C)C)cs3)CC2)cc1	none
CNc1ncnc2c1C(c1ccc([N+](=O)[O-])cc1)c1c(NC)ncnc1O2	mHTT-CaM PPI inh 52
O=C(c1ccc(N2CCNC(c3ccccc3)C2)nc1)N1CCCC1 (stereo unspecified)	none
COc1cc(C=Nc2ccc(NC(C)=O)cc2)cc(OC)c1OC	none
O=C(Cc1cccc(F)c1)N1CCC(n2nc(-c3ccsc3)ccc2=O)CC1	none
COc1ncccc1C(=O)N1CC(c2nc(-c3ccccn3)no2)C1	none
c1coc(CNc2ccc3c(c2)OCO3)c1	mHTT-CaM PPI inh 71.4
CC(=O)NC(c1ccc(C)cc1)c1ccc2cccnc2c1O (stereo unspecified)	mHTT-CaM PPI inh 100
Cc1ccc(S(=O)(=O)N2CCCC(C)(C(=O)NCc3ccccc3C)C2)cc1C (stereo unspecified)	mHTT-CaM PPI inh 77.1
Cc1ccc2c(Nc3cc(F)ccc3F)c(C(=O)OC(C)C)cnc2n1	none
CCOCCCNC(=O)c1cn(C2CCCC2)c(=O)c2c1c1ccccc1n2C	none
N#CC1=CN(c2ccc(F)cc2F)c2ccccc2S1(=O)=O	none
Oc1ccccc1-c1cc(-c2cccc(Br)c2)n[nH]1	mHTT-CaM PPI inh 96
c1ccc(C(c2c[nH]c3ccccc23)c2c[nH]c3ccccc23)nc1	mHTT-CaM PPI inh 74
O=C(Nc1ccc2c(N3CCCC3)ncnc2c1)c1cccc(Br)c1	none
COc1cc(C2CC(=O)N(c3cc(C)on3)C(=O)C2)cc(OC)c1OC	none (no result: mHTT-CaM PPI inh)
COc1cccc(Nc2ncc3c(n2)CCN(Cc2ccc(OC(C)C)cc2)C3)c1	mHTT-CaM PPI inh 51
CC1=NOC(=O)/C1=C/c1ccc(OCc2ccc(C)cc2)c(Cl)c1	none
COc1ccc(NC(=O)CCC2CCCCC2)cc1OC	none
O=c1c2c([nH]c3ccccc13)CCCC2	none (no result: mHTT-CaM PPI inh)
CN(CCCNC(=O)c1noc2c1CCCCC2)Cc1ccccc1	none
CCC(=O)Nc1cccc(NC(=O)c2sc3ccccc3c2Cl)c1	mHTT-CaM PPI inh 56.0
Cn1c(=O)c2ccnn2c2ccc(C(=O)NCc3ccccc3)cc21	none
NC(=NNC(=O)Nc1ccc(OC(F)(F)F)cc1)c1cnccn1	none (no result: mHTT-CaM PPI inh)
CCCCN(C)S(=O)(=O)c1cc(Br)cc2c1N(C(=O)CC)CC2	none
CC1CCN(C(=O)COc2ccc(C(C)C)cc2)CC1	none
CN(Cc1ccccc1F)c1cc2c(c3c1ccn3C)C1CCC2C1 (stereo unspecified)	mHTT-CaM PPI inh 56.4
Fc1cc(F)c(C2SCCN2C(=S)NCCc2ccccc2)c(F)c1 (stereo unspecified)	mHTT-CaM PPI inh 59 (no result: Pf apPOL inh)
CC(C)CC(=O)N1CCc2c(c(C(=O)NCc3ccccc3)nn2C)C1	none
COc1cccc(C2C=C(c3cccc(Br)c3)Nc3nnnn32)c1 (stereo unspecified)	none
CCCn1c(C2CCN(C(=O)Nc3ccc4c(c3)OCCO4)C2)nc2cccnc21 (stereo unspecified)	none
O=C(Nc1cccc(C(F)(F)F)c1)N1CC2CCCN2c2ccccc21 (stereo unspecified)	mHTT-CaM PPI inh 81
COc1ccc(-c2nc3cccnc3n2C2CCN(C(=O)c3ccc(C)s3)C2)cc1 (stereo unspecified)	mHTT-CaM PPI inh 65
O=C(c1cccc([N+](=O)[O-])c1)N1N=C(C(F)(F)F)CC1(O)c1ccncc1 (stereo unspecified)	none
COc1ccc(OC)c(/C=c2\sc3nc(-c4ccc(Br)cc4)nn3c2=O)c1	none
N#Cc1nc(COc2ccc(Cl)cc2)oc1N1CCCCC1	none
COCCCNC(=O)c1cccc(Cl)c1	none
Cc1ccc(N2COc3cc4c(cc3C2)OCO4)cc1Cl	none
Fc1ccc(-c2noc(-c3ccc(N4CCCCC4)nc3)n2)cc1	none
O=C(CCC1CCCN(C(=O)Nc2cccc(F)c2)C1)NC1CCCCCC1 (stereo unspecified)	none
Cc1cccc(Nc2nc(-c3c(C)nc4ncccn34)cs2)c1	mHTT-CaM PPI inh 77
O=C(Cc1cc(Br)sc1Br)NN=Cc1c(Br)cnn1Cc1ccc(Cl)cc1	none (no result: mHTT-CaM PPI inh)
Cc1[nH]nc2c1C1(CCN(C(C)C)CC1)C(C#N)=C(N)O2	none (no result: Pf apPOL inh)
Cc1cc(OCC(=O)N2CCN(c3ccccn3)CC2)ccc1Br	none
COc1ccc(CNc2ccccc2SC)cc1Br	none
COc1ccc(C2C(C(=O)Nc3ccc(C)cc3C)=C(C)Nc3nnnn32)cc1 (stereo unspecified)	none
COc1ccc(-c2noc(C3CCCN3C(=O)NC3CCCCC3)n2)cc1 (stereo unspecified)	none
O=C(CCC(=O)N1CC2CCCN2c2ccccc21)NCc1ccc2c(c1)OCO2 (stereo unspecified)	none
CC(C)(C)C(=O)Nc1nnc(C2CC(=O)N(c3ccccc3)C2)o1 (stereo unspecified)	none
Cc1cccc(C)c1OCC(O)CN1CCCC1 (stereo unspecified)	none
CCN(CC)c1ccc(NC(=O)COc2ccccc2OC)cc1	mHTT-CaM PPI inh 56
CC(C)CC(=O)N1CCc2cn(CC(C)C)c3cccc(c23)C1	none
COc1cccc(/C=C2\C(=O)NN(c3ccc(C)c(C)c3)C2=O)c1	none
CC(C)c1ccc(OCC(O)CN2CCN(c3ccc(F)cc3)CC2)cc1 (stereo unspecified)	none
Cc1cc(C)cc(N=Cc2[nH]c3ccc(Br)c(Cl)c3c2O)c1	none
Cc1nc2nc(SCC(=O)NC(C)c3ccccc3)nn2c(C)c1Cc1ccccc1 (stereo unspecified)	none
O=C(NCc1cccs1)c1cccnc1SCCS(=O)(=O)c1ccc(C(F)(F)F)cn1	none (no result: mHTT-CaM PPI inh)
CN1CCN(C(=O)c2ccc(N3CCNC(c4ccccc4)C3)nc2)CC1 (stereo unspecified)	none
O=C(CCNc1ccc(F)c(Cl)c1)c1ccccc1	none
O=C(NC1CCCC1)c1c(F)c(F)c(F)c(F)c1F	none
CC(=O)C1=C(C)NC(SCC(=O)c2ccccc2)=C(C#N)C1c1ccccc1Cl (stereo unspecified)	none
CCOc1cc(/C=C2\SC(=N)N(c3nonc3N)C2=O)ccc1O	Pf apPOL inh 51.8
Cc1ccc(C2=NNC3(S2)C(=O)Nc2ccccc23)cc1 (stereo unspecified)	mHTT-CaM PPI inh 99
O=C1c2cccnc2C(=O)N1c1ccc(Cc2ccc(N3C(=O)c4cccnc4C3=O)cc2)cc1	mHTT-CaM PPI inh 80.0
COc1ccccc1C(CCN(Cc1ccccc1)C(C)=O)c1ccc2c(c1)OCO2 (stereo unspecified)	mHTT-CaM PPI inh 99
CC(=O)N1N=C(c2ccc(Br)cc2)CC1c1ccc(Br)cc1 (stereo unspecified)	none
OC(COC12CC3CC(CC(C3)C1)C2)CSc1ccccn1 (stereo unspecified)	none
CCOC(=O)c1ccc2nc(NC(=O)C3COc4ccccc4O3)sc2c1 (stereo unspecified)	none
CC(=O)N1N=C(c2ccc(Br)cc2)CC1c1ccc(N(C)C)cc1 (stereo unspecified)	mHTT-CaM PPI inh 74
COc1cc(/C=C2/SC(=N)NC2=O)ccc1OCc1ccccc1F	mHTT-CaM PPI inh 60.0
Cc1ccccc1-n1c(CCC(=O)O)ccc1-c1cccs1	none
